# In PubChem BioAssay AID2596 (National Center for Advancing Translational Sciences (NCATS), 2010):
# Inconclusive results are not listed. Active and inactive are the calls of the source. Calls follow the shape of the dose curve; as a rule, active = well fitted inhibition curve with a large enough effect; inconclusive = small, poorly fitted or top-dose-only effect, or effect the other way; inactive = flat fitted curve, though single readings scatter.
# Biological target: Lysosomal acid glucosylceramidase (Homo sapiens) (UniProt P04062)
# Assay: qHTS Assay for Inhibitors and Activators of N370S glucocerebrosidase as a Potential Chaperone Treatment of Gaucher Disease: Purified N370S Glucocerebrosidase Cleavage of Glucosylceramide
# Details: purified N370S GCase; series mostly up to 77.6 µM; activity change, negative = inhibition: at the top concentration
# Excerpt: NIH Chemical Genomics Center [NCGC]
# NIH Molecular Libraries Probe Production Centers Network [MLPCN]
# Assay Submitter (PI): Wei Zheng
# Glucocerebrosidase (GC) catalyzes the hydrolysis of beta-glucocerebroside to glucose and ceramide in lysosomes. Mutations in the glucocerebrosidase gene result in Gaucher disease, an autosomal recessive lysosomal storage disorder. Many of the mutations encountered in patients with Gaucher disease are missense alterations that may cause misfolding, decreased stability and/or mistrafficking of this lysosomal protein. […] These inhibitors include iminosugar analogs and three non-iminosugar inhibitors identified from a previous HTS of 62,000 compounds with the wild type recombinant enzyme. However, the enhancement of enzyme activity by the chaperone action of an enzyme inhibitor must be balanced against the direct inhibition of the enzyme. An enzyme activator could also function as a chaperone by binding to the enzyme and helping to correct its misfolding and mistrafficking. While activators for GC have not yet been identified, they may have better therapeutic potential than inhibitors. Therefore the discovery and development of chemical activators may provide a new strategy for the chaperone therapy.
# We have optimized a new assay using N370S mutant GC derived from the spleen of a Gaucher patient. […] In addition, the MLPCN compound library has expanded, which increases the chance of finding new and better probes.
# This assay characterizes compound activity using purified, mutant enzyme cleavage of the native substrate for the enzyme instead of mutant enzyme from tissue homogenate. Compound activity differences may be due to the absence of endogenous cofactors found in tissue homogenate as well as inherent differences in enzyme stability and catalytic activity using the difference substrates.
# NCGC Assay Protocol Summary:
# This is an enzyme assay using glucosylceramide from soy (Avanti Polar Lipids Catalog #: 131304P) as the substrate and recombinant human glucocerebrosidase as the enzyme preparation. Upon hydrolysis of the substrate, the glucose product can be detected using the Amplex Red Glucose Oxidase Assay Kit (Invitrogen catalog #: A22189). The product of this reaction can be read with a fluorescence plate reader with an excitation at 573 nm and an emission at 610 nm. Data were normalized to the controls for basal activity (without enzyme) and 100% activity (with enzyme). The AC50 values were determined from concentration-response data modeled with the standard Hill equation.
# Assay buffer for enzyme reaction: 50 mM citric acid (titrated with potassium phosphate to pH 5.9), 0.01% Tween-20 (pH 5.9 is an optimal condition for this enzyme assay)
# Assay buffer for Amplex Red reaction: Tris-HCl, pH 7.5
# 1536-well assay protocol for the glucocerebrosidase assay:
# (1) Add 2 ul/well glucocerebrosidase enzyme solution (5 nM final)
# (2) Add 23 nL compounds in DMSO solution. The final titration was 0.7 nM to 77 uM.
# (3) Add 1 ul of glucosylceramide solution (50 uM final)
# (4) Incubate at 37C for 40 min
# (5) Add 2 ul tris-HCl buffer with Amplex Red reagents
# (6) Incubate 45 min at room temperature.
# (7) Detect the assay plate in a ViewLux plate reader (PerkinElmer) with Ex=573 nm and Em=610nm.
# Keywords: Glucocerebrosidase, beta-glucosidase, Gaucher Disease, pharmacological chaperone, chaperone therapy, high throughput screening, glucocerebrosidase inhibitor, MLSMR, MLSCN, NIH Roadmap, qHTS and NCGC
# Chain of Lysosomal acid glucosylceramidase (Homo sapiens) (P04062 whole entry N409S): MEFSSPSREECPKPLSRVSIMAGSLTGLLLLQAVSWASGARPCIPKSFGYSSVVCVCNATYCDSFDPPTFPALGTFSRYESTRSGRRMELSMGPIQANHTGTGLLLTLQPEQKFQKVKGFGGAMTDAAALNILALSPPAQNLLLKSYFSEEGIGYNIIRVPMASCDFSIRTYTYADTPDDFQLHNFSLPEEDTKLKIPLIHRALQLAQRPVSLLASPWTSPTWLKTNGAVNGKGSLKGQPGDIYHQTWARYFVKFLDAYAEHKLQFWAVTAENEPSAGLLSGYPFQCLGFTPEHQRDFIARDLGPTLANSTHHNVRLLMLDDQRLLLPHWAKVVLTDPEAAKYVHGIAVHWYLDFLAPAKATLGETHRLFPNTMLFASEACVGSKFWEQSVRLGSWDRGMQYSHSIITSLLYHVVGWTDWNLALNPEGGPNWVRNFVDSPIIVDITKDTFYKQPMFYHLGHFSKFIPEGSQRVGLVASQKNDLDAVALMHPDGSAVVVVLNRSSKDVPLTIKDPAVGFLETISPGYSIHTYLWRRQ
SMILES,"activity change, negative = inhibition",Potency
Cc1ccc(-c2nc(N3CCN(S(=O)(=O)c4ccc(F)cc4)CC3)c3ccc(Cl)cc3n2)cc1,-6.45% (inactive),
O=S(=O)(Cc1ccccc1)N1CCN(c2nc(-c3cccs3)nc3ccccc23)CC1,-0.322% (inactive),
COc1ccc(S(=O)(=O)N2CCN(c3nc(-c4cccs4)nc4ccccc34)CC2)cc1,2.55% (inactive),
Cc1ccc(NC(=O)COc2ccccc2C(=O)Nc2ccccc2)cc1Cl,2.52% (inactive),
COc1ccc(-c2nc(N3CCN(S(=O)(=O)c4ccc(F)cc4)CC3)c3ccccc3n2)cc1,14.6% (inactive),
Cc1cc(C)n2ncc(C(=O)Nc3ccc(Cl)c(Cl)c3)c2n1,13.9% (inactive),
O=C(Nc1cnn(Cc2ccc(F)cc2)c1)c1cnn2c(C(F)F)cc(-c3ccccc3)nc12,-6.37% (inactive),
CCc1ccc(NC(=O)c2cnn3c(C(F)F)cc(C)nc23)cc1,-7.13% (inactive),
O=S(=O)(c1ccccc1C(F)(F)F)N1CCN(c2nc(-c3cccs3)nc3ccccc23)CC1,4.16% (inactive),
O=S(=O)(c1cccc2ccccc12)N1CCN(c2nc(-c3cccs3)nc3ccccc23)CC1,-9.47% (inactive),
O=S(=O)(c1ccc(F)cc1)N1CCN(c2nc(-c3ccc(F)cc3)nc3cc(Cl)ccc23)CC1,12.9% (inactive),
Cc1cc(C)cc(N(CC(=O)NC2CCCCCC2)S(=O)(=O)c2c(C)[nH]c(=O)[nH]c2=O)c1,,14.1 µM (active)
COc1ccccc1OCC(=O)Nc1oc(-c2ccccc2)c(-c2ccccc2)c1C#N,-5.84% (inactive),
COc1ccccc1C(=O)COC(=O)c1ccccc1OCC(=O)Nc1ccc(SC(F)F)cc1,-9.62% (inactive),
CC(C)(C)c1ccc(S(=O)(=O)N2CCN(c3nc(-c4cccs4)nc4ccccc34)CC2)cc1,15.3% (inactive),
O=S(=O)(c1ccc2c(c1)OCCO2)N1CCN(c2nc(-c3ccccc3)nc3ccccc23)CC1,7.83% (inactive),
CC1(C)CC(=O)C2=C(C1)c1c(ccc3ccccc13)NC2c1ccc(Br)o1 (stereo not given),13.7% (inactive),
c1ccc2c(NCC3CCCO3)nc(N3CCOCC3)nc2c1 (stereo not given),-8.4% (inactive),
O=C(CSc1nccc(-c2cccs2)n1)Nc1cccc(Cl)c1,25.1% (inactive),
N#Cc1ccc(S(=O)(=O)N2CCN(c3nc(-c4cccs4)nc4ccccc34)CC2)cc1,-5.08% (inactive),

SMILES,"activity change, negative = inhibition",Potency
Cc1ccccc1S(=O)(=O)N1CCN(c2nc(-c3cccs3)nc3ccccc23)CC1,20% (inactive),
COc1cccc(S(=O)(=O)N2CCN(c3nc(-c4cccs4)nc4ccccc34)CC2)c1,6.72% (inactive),
OCCNc1nc(-c2cccs2)nc2ccccc12,-15.8% (inactive),
NS(=O)(=O)c1ccc(S(=O)(=O)N2CCN(c3nc(-c4cccs4)nc4ccccc34)CC2)cc1,-13.7% (inactive),
O=S(=O)(c1cccc(C(F)(F)F)c1)N1CCN(c2nc(-c3cccs3)nc3cc(Cl)ccc23)CC1,6.21% (inactive),
O=S(=O)(c1ccc(Cl)cc1)N1CCN(c2nc(-c3cccc(Br)c3)nc3ccccc23)CC1,6.57% (inactive),
O=S(=O)(c1ccc(Cl)cc1)N1CCN(c2nc(-c3cccs3)nc3ccccc23)CC1,,inactive
Cc1cccc(/C=N/NC(=O)NC23CC4CC(CC(C4)C2)C3)n1,-1.18% (inactive),
O=S(=O)(c1ccc(F)cc1)N1CCN(c2nc(-c3ccccc3)nc3cc(Cl)ccc23)CC1,19.5% (inactive),
COc1ccccc1NC(=O)COc1ccccc1C(=O)Nc1ccccc1,-31% (inactive),
O=S(=O)(c1ccc2c(c1)OCCO2)N1CCN(c2nc(-c3cccs3)nc3ccccc23)CC1,-13.9% (inactive),
Nc1nc(-c2ccccc2)c(N=Nc2ccc(Cl)cc2)s1,-9.16% (inactive),
COc1ccc(-c2nc(N3CCN(S(=O)(=O)c4ccccc4)CC3)c3ccccc3n2)cc1,18.5% (inactive),
CC(=O)Nc1ccc(NC(=O)COc2ccccc2C(=O)Nc2cccc(Cl)c2Cl)cc1,-13.6% (inactive),
Clc1ccccc1-c1nccc(NCc2ccccc2)n1,-2.27% (inactive),
O=S(=O)(c1ccc2ccccc2c1)N1CCN(c2nc(-c3cccs3)nc3ccccc23)CC1,-5.05% (inactive),
O=S(=O)(c1ccccc1Cl)N1CCN(c2nc(-c3cccs3)nc3ccccc23)CC1,1.96% (inactive),
CC(C)(C)C(=O)OCCNc1nc(-c2ccccc2)nc2ccccc12,,39.8 µM (active)
Cc1cc(C)cc(N(CC(=O)NC2CCC(C)CC2)S(=O)(=O)c2c(C)[nH]c(=O)[nH]c2=O)c1 (stereo not given),,35.5 µM (active)
O=S(=O)(c1ccc(Cl)cc1)N1CCN(c2nc(-c3ccc(F)cc3)nc3cc(Cl)ccc23)CC1,16.7% (inactive),
